This is a sample that favours compounds with a hit; in the whole collection about 2.4% have one here.
Cruzain noTriton: inhibitors of Trypanosoma cruzi cruzain without detergent; P25779; purified cruzain, Z-FR-AMC fluorescence, no detergent; Potency, µM, hits mostly inhibitors; 2.3% of 200,000 active; AID 1476; also: nearly all actives have a fitted effect of over 40% in size
Target sequence (P25779 123-467 limits assumed): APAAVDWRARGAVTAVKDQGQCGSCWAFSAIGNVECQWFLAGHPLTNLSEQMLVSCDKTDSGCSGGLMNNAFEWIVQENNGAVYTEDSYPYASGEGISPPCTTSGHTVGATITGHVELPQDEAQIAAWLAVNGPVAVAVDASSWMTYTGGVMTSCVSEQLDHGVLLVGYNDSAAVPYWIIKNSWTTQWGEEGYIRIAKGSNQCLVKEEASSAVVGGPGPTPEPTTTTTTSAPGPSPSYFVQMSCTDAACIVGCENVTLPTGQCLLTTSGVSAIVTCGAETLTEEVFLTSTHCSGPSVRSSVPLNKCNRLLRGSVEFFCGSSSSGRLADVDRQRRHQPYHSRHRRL
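Purified cruzain at 1.5 nM, pre-incubated 15 min with compound at room temperature in 100 mM sodium acetate pH 5.5, 5 mM DTT, 0.00005% Triton X-100. Reaction started with 2 uM Z-FR-AMC; AMC fluorescence increase over 60 s gives rate.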
Cruzain inh Det: blocks cruzain activity in presence of Triton detergent; P25779; purified cruzain, Z-FR-AMC fluorescence, 0.01% Triton; Potency, µM, usual class: inhibitors; 0.43% of 200,000 active; AID 1478; also: nearly all actives have a fitted effect of over 40% in size
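Cysteine protease activity tested under reducing, mildly acidic conditions (100 mM sodium acetate pH 5.5, 5 mM DTT) plus 0.01% Triton X-100. Cruzain 1.5 nM; substrate Z-FR-AMC 2 uM; 15 min compound preincubation at room temperature.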
Of the large screens only hits and unclear results are named; the others gave an inactive call. Calls follow the shape of the dose curve; as a rule, active = well fitted curve in the direction sought with a large enough effect; inconclusive = small, poorly fitted or top-dose-only effect, or another doubt; inactive = no such curve, though single readings can be large; an effect the other way counts as inactive or inconclusive.

CS(=O)(=O)Oc1ccccc1/C=C1/N=C(c2ccc(F)cc2)OC1=O	Cruzain noTriton 16µM, Cruzain inh Det 14µM
Cc1cc(/C=C2/C(=O)NN(c3ccccc3)C2=O)c(C)n1-c1cccc(O)c1	Cruzain noTriton 25.1µM
Cc1ccc(S(=O)(=O)NCCc2nnc3ccc(SCC(=O)Nc4ccc(F)cc4F)nn23)cc1	none
CCCCCCc1cc2cc(S(=O)(=O)c3ccc(C)cc3)c(=O)oc2cc1O	none
O=c1oc2ccc(Br)cc2cc1-c1csc(-c2ccccc2)n1	none
c1coc(-c2nc3ccccc3nc2-c2ccco2)c1	Cruzain noTriton 13µM, Cruzain inh Det 14µM
CC1=CC(C)(C)Nc2ccc(OC(=O)CCN3C(=O)c4ccccc4C3=O)cc21	none
CCOc1ccc(CNC(=O)CN2N=C(c3ccccc3)CCC2=O)cc1OC	none
CC(NC(=O)c1cc(-c2ccc(Br)cc2)on1)c1ccccc1 (stereo not given)	Cruzain noTriton 15.8µM
O=C(Oc1oc(-c2ccco2)nc1C=Nc1ccccc1)c1ccoc1	Cruzain noTriton inconclusive, Cruzain inh Det 22µM
COc1ccccc1CNc1ccc(-c2nc(C)no2)cc1[N+](=O)[O-]	Cruzain noTriton 20µM
COc1ccccc1C(=O)Nc1nc2nc(C)cc(=O)n2[nH]1	none
Cc1cccc(NS(=O)(=O)c2ccc3c(c2)Cc2cc(S(=O)(=O)Nc4cccc(C)c4C)ccc2-3)c1C	Cruzain noTriton 4µM
Cc1ccc(-n2ncc3c(=O)[nH]c(SCC(=O)N4CCN(c5ccccc5)CC4)nc32)cc1	Cruzain noTriton 25µM
O=C(c1ccc2c(c1)N(Cc1ccc(Cl)cc1)C(=O)c1ccccc1S2(=O)=O)N1CCC(Cc2ccccc2)CC1	Cruzain noTriton 12.6µM
CCN(Cc1ccccc1)c1ccc(/C=N/NS(=O)(=O)c2cccc([N+](=O)[O-])c2)cc1	Cruzain noTriton 25.1µM
CC(NC(=O)OCc1ccccc1)C(=O)Oc1cc2oc(=O)cc(-c3ccccc3)c2cc1Cl (stereo not given)	Cruzain noTriton inconclusive, Cruzain inh Det 22µM
CCOC(=O)Cn1c(=NC(=O)c2sc3ccccc3c2Cl)sc2cc(S(N)(=O)=O)ccc21	Cruzain noTriton 7.9µM
COc1ccc(C(C(=O)NC2CCCC2)N(C(=O)c2snc(-c3ccc(F)cc3)c2N)c2cccc(F)c2)cc1 (stereo not given)	Cruzain noTriton 10µM
CC(C)Oc1ccc(CNC(=O)c2cc3cccc4c3n2CC(C)S4)cc1 (stereo not given)	none
CCCCOC(=O)c1c(C)oc2c1cc(NS(=O)(=O)c1cc(OC)ccc1OC)c1ccccc12	Cruzain noTriton 13µM
COc1cc(/C=N/NC(N)=O)cc(Br)c1OCc1ccc(C)cc1	Cruzain noTriton inconclusive
O=c1oc(-c2ccco2)nc2c1cnn2-c1ccccc1	none
CCOc1ccc(NC(=S)N(CCc2c(C)[nH]c3ccc(C)cc23)Cc2ccco2)cc1	Cruzain noTriton 3.16µM
COC(=O)c1ccccc1NC(=O)Cc1noc2ccc(C)cc12	none
O=C1CCCN1CCCn1cnc2c([nH]c3ccc(F)cc32)c1=O	none
CC(C)CCN1CC(O)=C(c2nc(-c3ccc(Cl)cc3)cs2)C1=N	Cruzain noTriton 25µM
O=C1OC(c2cc(I)c(O)c(I)c2)(c2cc(I)c(O)c(I)c2)c2ccccc21	none
Cc1cc(C(C)(C)C)c(OCCCN2CCOCC2)c(C(C)(C)C)c1	none
COc1ccc2cc(CNc3ccccc3)c(=O)n(CC(=O)Nc3ccc(C(C)=O)cc3)c2c1	none
COc1ccc(C(C(=O)NC2CCCCC2)N(C(=O)c2sc(C)nc2C)c2ccc(OC)cc2)cc1 (stereo not given)	Cruzain noTriton inconclusive
Cc1nc2nc(SCC(=O)NC3CCCCC3)nn2c(C)c1Cc1ccccc1Cl	Cruzain noTriton inconclusive
Clc1cccc(C=NC=Nc2cccc(Cl)c2)c1	none
COc1ccccc1CNC(=O)c1ccc2c(c1)N(Cc1cccc(Cl)c1)C(=O)c1ccccc1S2(=O)=O	Cruzain noTriton inconclusive
Cc1c(C(=O)N/N=C/c2ccc(N(C)C)cc2)[nH]c2ccc(Cl)cc12	Cruzain noTriton 10µM
COCc1cc(=O)[nH]c(Sc2c(-c3ccccc3)c3ccc(Cl)cc3[nH]c2=O)n1	Cruzain noTriton inconclusive
Cc1oc(-c2ccc(C(=O)NCc3ccc(Cl)cc3)cc2)nc1CS(=O)(=O)c1ccccc1	Cruzain noTriton 25µM
COc1cc(NC(=O)CC2C(=O)N(c3cccc(C)c3)C(=O)N2Cc2ccc(F)cc2)cc(OC)c1 (stereo not given)	none
Cc1cccc(N2CCN(c3nc4ccccc4c4nc(-c5ccccc5)nn34)CC2)c1C	none
CCc1cc(=O)oc2cc(C)c3c(-c4ccc(F)cc4)coc3c12	none
CCCCn1c(=NC(=O)C(C)(C)Oc2ccc(Cl)cc2)c(C(=O)OCC)cc2c(=O)n3ccccc3nc21	none
O=C1/C(=C\c2ccccc2)CCc2c1[nH]c1ccccc21	Cruzain noTriton inconclusive
Cc1ccc(C)c(CNC(=O)C2CCN(c3nc4ccccc4nc3C(F)(F)F)CC2)c1	none
Cc1ccc(CNC(=O)CN2C(=O)CC(c3ccc(C)c(C)c3)=Nc3ccccc32)cc1	none
COC(=O)c1cc(=O)[nH]c(=O)[nH]1	none
C=C(C)CN=C1NN=C(c2cc(C)n(-c3ccc(C)cc3)c2C)CS1	Cruzain noTriton 7.9µM
Cc1ccc(S(=O)(=O)CC(=O)Nc2nc3c(C)cccc3s2)cc1	Cruzain noTriton 25µM
Cn1nnc2c(N3CCCCC3)ncnc21	none
CCNc1nc(SCc2ccccc2)nc(N2CCOCC2)n1	none
Cc1cccc(C)c1NC1=NC2(CCCCC2)N=C(N)N1	none
N#CC1=C(N)OC2=C(CCc3ccccc32)C1c1ccccc1 (stereo not given)	none
CCOc1ccc(CCNC(=O)CCn2c(=O)c3cccn3c3ccc(F)cc32)cc1	none
Fc1ccccc1COc1ccc(/C=N/NC(=S)NCc2ccccc2)cc1	Cruzain noTriton 6.31µM
CN(C)CCCc1cc(C(=O)Nc2ccc(-c3ccncc3)cc2)ccc1O	none
COC(=O)c1ccccc1NC(=O)c1noc2c1CSc1ccccc1-2	none
COCCNc1ccc(-c2nc(-c3ccco3)no2)cc1[N+](=O)[O-]	Cruzain noTriton 3.2µM
CCN1CCN(c2oc(-c3ccc(COc4ccc(OC)cc4)o3)nc2C#N)CC1	none
Cc1cc(C)nc(SCc2nnc(SCC(=O)Nc3nc(-c4ccccc4)cs3)n2-c2ccccc2)n1	Cruzain noTriton inconclusive
O=C1C(=O)N(C2CCN(C(=O)c3ccccc3Cl)CC2)CCN1Cc1ccc(F)cc1	none
COc1ccc(Nc2ncnc3sc(-c4ccccc4)cc23)cc1	Cruzain noTriton 32µM
Cc1ccc(C)c(C(=O)CSc2nc3cc(C(=O)NC4CCCC4)ccc3c(=O)n2CC2CCCO2)c1 (stereo not given)	none
Cc1ccccc1-n1c(SCC(=O)N/N=C/C=C/c2ccccc2[N+](=O)[O-])nc2ccccc2c1=O	Cruzain noTriton inconclusive
C/C(=N/N=C1/NC(=O)CC(C(=O)O)S1)c1ccccc1 (stereo not given)	none
COc1cc2c(cc1OC)C(c1ccc(N)cc1)=NNC(=O)C2	none
CCc1ccc(NC(=O)COCc2cc(-c3ccc(F)cc3)on2)cc1	none
CCOc1ccccc1Nc1nc(-c2sc(NC(=O)c3ccc([N+](=O)[O-])cc3)nc2C)cs1	Cruzain noTriton 6.3µM
CN(C)CCn1c(=O)n(Cc2ccco2)c(=O)c2c3c(sc21)CCCCC3	none
Cc1ccccc1CNCc1c(C(=O)O)c(C)n(Cc2ccc(F)cc2Cl)c1C	none
COc1cccc(NC(c2nnc(-c3ccccc3)o2)c2ccc(F)cc2Cl)c1 (stereo not given)	none
O=C(CSc1nc(-c2ccccc2F)nc2nc[nH]c12)Nc1c(Cl)cc(Cl)cc1Cl	Cruzain noTriton 6.3µM
COc1cc(OC)c(NC(=O)c2noc3c2CSc2ccccc2-3)cc1Cl	none
Cc1c(Cl)cccc1NC(=O)c1ccc2c(c1)CCCN2S(C)(=O)=O	none
CC(C)[C@H](NC(=O)OC(C)(C)C)c1nnc(S(=O)(=O)Cc2c(F)cccc2Cl)o1	Cruzain noTriton 5.01µM, Cruzain inh Det 3.55µM
Cc1c(/C=C2\SC(=O)N(CC(=O)Nc3ccc4c(c3)OCO4)C2=O)c2ccccc2n1C	Cruzain noTriton inconclusive
O=c1[nH]c(SCc2ccccc2Cl)nc2c1cnn2-c1ccccc1	Cruzain noTriton 16µM
